AMA1-RON2 inh = qHTS for Inhibitors of AMA1-RON; Towards Development of Antimalarial Drug Lead: Primary Screen; Plasmodium falciparum AMA1 (3D7) - RON2 peptide interaction; hit rate 0.2% among 360,000; AlphaScreen AMA1-biotinylated RON2 peptide binding; Potency, µM (doses to about 58.2 µM), without a hit: top-dose activity change, negative = inhibition, most hits filed as inhibitors;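 further: 0% = vehicle wells and -100% = peptide control; nearly all actives have a fitted effect of over 45% in size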
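AMA1 (3D7) with his tag at 25 nM final met compounds first, then biotinylated RON2 peptide at 25 nM; detection used donor plus acceptor beads, 10 µg/mL apiece, read by AlphaScreen after 30 min at room temperature.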
Pf growth 96h = Primary qHTS for delayed death inhibitors of the malarial parasite plastid, 96 hour incubation | P. falciparum luciferase reporter growth, 96 h | Potency, µM (doses to about 28.7 µM), without a hit: top-dose activity change, negative = inhibition, hits mostly inhibitors | hit rate 6.9% among 320,000 | AID 504834, 2011; further: on the % scale 0 is the no-effect control and ±100 the full control effect
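Luminescence readout: decreased luciferase signal marks inhibited growth of reporter-expressing P. falciparum in infected red cells (2% hematocrit, 0.05% parasitemia final), exposed to compound two generations (96 h, 37 C, 5% CO2).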
NS1 function inh = qHTS Assay for Inhibitors of Influenza NS1 Protein Function. Potency, µM (top dose mostly 46.1 µM), inactives show top-dose activity, positive = more growth. hit rate 0.4% among 270,000; calls by dose curve; further: actives are rising curves; nearly all actives have a fitted effect of over 50% in size
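Growth recovery, yeast-based: influenza A NS1 expressed in S. cerevisiae causes slow growth, and suppressors are detected by OD600. The parent strain without NS1 is used as positive control.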
Pf growth 48h = Primary qHTS for delayed death inhibitors of the malarial parasite plastid, 48 hour incubation; Potency, µM (doses to about 28.7 µM), for inactives: at the top dose activity change, negative = inhibition, actives largely listed as inhibitors; hit rate 5.9% among 310,000; P. falciparum luciferase growth in erythrocytes, 48 h; further: on the % scale 0 is the no-effect control and ±100 the full control effect
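Here the parasites carry a stable luciferase gene and grow inside erythrocytes in Albumax-based RPMI medium with compound for one erythrocytic cycle. Activity is scored as loss of luminescent signal.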
HCV inh = qHTS Assay for Inhibitors of Hepatitis C Virus (HCV); hit rate 3.4% among 340,000; Huh7.5.1 HCVcc-Cre infection, luciferase reporter, 44 h; Potency, µM (series often up to 41.8 µM), without a hit: top-dose activity change, negative = inhibition, usual class: inhibitors; AID 651820, 2012; further: on the % scale 0 is the no-effect control and ±100 the full control effect
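Luciferase read-out (15 sec integration) after a 15 min room-temperature substrate step quantifies HCVcc-Cre infection. Cells, 1,000 per well, had compound added 4 h post-plating, then virus at ~0.5 moi, and were cultured 44 h.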
SARS PLP yeast = qHTS of Yeast-based Assay for SARS-CoV PLP; Potency, µM (series often up to 32.9 µM), for the others: at the top dose activity, positive = growth rescue, usual class: activators; hit rate 0.19% among 330,000; S. cerevisiae expressing SARS-CoV PLpro, growth rescue; AID 485353, 2010; calls by dose curve; further: 0% is about no effect; nearly all actives have a fitted effect of over 55% in size
The depositor's hits bear a star; ? = inconclusive; / = not tested or not shown; [ ] = dose if it differs, or a comment. Sampled rows, rich in hits. Any-hit rate of the full collection: about 12%. Unless noted, the call rests on the fitted dose curve; in most records, active means well fitted curve in the direction sought with a large enough effect; inconclusive means small, poorly fitted or top-dose-only effect, or another doubt; inactive means no such curve, though single readings can be large; an effect the other way counts as inactive or inconclusive. Potency means the concentration at half of the fitted maximal effect.

SMILES	AMA1-RON2 inh	Pf growth 96h	NS1 function inh	Pf growth 48h	HCV inh	SARS PLP yeast
CSc1nc(-c2ccccc2)[nH]c(=S)c1C(C)=O	91%	9.3µM*	0%	/	6%	0%
Cc1ccc(C(=O)C[n+]2cccc3ccccc32)cc1	-5%	4.1µM*	6%	13µM*	-12%	2%
CCOC(=O)CSc1nc2c(c(=O)n1-c1ccc(OC)cc1)SCC2	-5%	-3%	-4%	-13%	0%	0%
Cc1cc2ccccn2c1C(=O)c1ccc([N+](=O)[O-])o1	-20%	?	/	-28%	11µM*	-4%
O=S(=O)(c1ccc(OCC(O)CNCc2ccco2)c(Cl)c1)N1CCOCC1 (centres undefined)	14%	?	13%	8.3µM*	-1%	4%
O=C(O)CC12CC3CC(C1)CC(n1ncc(NCc4ccco4)c(Cl)c1=O)(C3)C2	5%	2%	5%	?	23%	0%
CC(C)(CO)NCc1ccccc1OCC(=O)Nc1ccccc1	-6%	/	-5%	4%	-30%	-1%
CC(C)N(Cc1ccccc1)C(=S)Nc1cccnc1	3%	7.4µM*	3%	?	21%	1%
O=C1NCCc2c1[nH]c1c(Cl)ccc(Cl)c21	-3%	-1%	-65%	32%	11µM*	-1%
Cc1cc(-n2c(C)cc(C(=O)CN3C(=O)NC4(CCCC4)C3=O)c2C)no1	0%	7%	-6%	?	2%	-5%
C=CCNC(=S)Nc1ccccc1	-5%	38%	4%	1%	9%	5%
CC(OC(=O)CSc1ccc([N+](=O)[O-])cc1)C(=O)NC1CC1 (centres undefined)	-1%[11.6 µM]	-25%	/	?	5%	1%
CC(=O)c1sc(N/N=C\c2ccc(N(C)C)cc2)nc1C	32%	?	-2%	113%	-19%	6%
CC(C)NC(=O)NC(=O)COC(=O)C1(C)CC1(Cl)Cl (centres undefined)	-1%	39%	/	76%	2%	1%
S=C1NCCNC(=S)NCCOCCOCCN1	36%	-11%	/	12%	11%	-2%
CC1CCN(CC(=O)N2CCN(c3ccccc3)CC2)CC1	-2%	-8%	18%	-3%	-3%	5%
COP(=O)(OC)C(Nc1ccc(Cl)cc1)c1ccccc1 (centres undefined)	-1%	0%	0%	0%	6%	4%
CCN(CC)CC(=O)Nc1ccc(-c2ccc(NC(=O)CN(CC)CC)c(OC)c2)cc1OC	-16%	?	5%	?	1.8µM*	-1%
Cc1cccc(C)c1OCC(=O)Nc1cc(Cl)ccc1-n1cncn1	-3%	13µM*	/	13µM*	?	/
Cc1ccc(-n2nc(C)cc2NC(=O)COc2cc(C)cc3oc(=O)c4c(c23)CCC4)cc1	-3%	9.3µM*	4%	?	7.1µM*	6%
COCCNCC(=O)N1CCCCCC1	8%	12µM*	/	-2%	29%	-1%
COc1cccc(COC(=O)c2cc(S(=O)(=O)N3CCCCC3)ccc2N2CCOCC2)c1OC	5%	?	/	6.6µM*	-24%	-4%
O=C(NC1CCCC1)C(c1ccc(O)cc1)N(CC1CCCO1)C(=O)C1COc2ccccc2O1 (centres undefined)	2%	15%	-57%	?	-7%	1%
Cc1cccc(Nc2nc(-c3ccccn3)cs2)n1	-71%	27%	-54%	?	7.1µM*	-20%
Cc1ccc(S(=O)(=O)N(CC(=O)Nc2cccc(C(F)(F)F)c2)C(=O)N2CCN(C)CC2)cc1	-8%	43%	/	31%	10%	3%
SMILES	AMA1-RON2 inh	Pf growth 96h	NS1 function inh	Pf growth 48h	HCV inh	SARS PLP yeast
Cc1cccc(C)c1NC(=O)C1CCCN1C(=O)Nc1cccc(F)c1 (centres undefined)	1%	?	4%	3%	19%	0%
C/C(=N\NC(=O)c1cccc(Br)c1)c1ccccn1	-43%	-6%	-74%	0.74µM*	?	?
CCN(Cc1ccncc1)C(=S)Nc1ccccc1	23%	2.9µM*	10%	24%	2%	1%
COc1cc(/C=C/C(=O)N(C)CC(=O)Nc2ccccc2Br)cc2c1OCCO2	-2%	?	/	8.3µM*	?	-4%
O=C(CCc1nnc(COc2ccccc2)o1)NC1(c2ccccc2)CC1	-6%	?	-4%	9%	15%	1%
COc1ccc(-c2cc(-c3cc(C)ccc3O)[nH]n2)cc1	53%	?	-57%	?	3.5µM*	-2%
CC1(C)Cc2c(c(N3CCOCC3)nc3sc4c(NCCN)ncnc4c23)CO1	-4%	/	/	/	7.1µM*	/
Cc1ccc(/C=N/NC(=O)CNC(=O)c2cccc([N+](=O)[O-])c2C)o1	5%	34%	/	18%	2%	-2%
CC1(C)Cc2c(c(N3CCOCC3)nc3sc4c(=O)[nH]cnc4c23)CS1	20%	-17%	14%	9%	?	0%
O=C(C[n+]1cc(-c2ccc(Cl)c(Cl)c2)n2c1CCC2)N1c2ccccc2Sc2ccccc21	2%	?	0%	2.6µM*	8%	-28%
O=C(c1cccs1)N1CCN=C1SCc1ccccc1F	-4%	?	/	23%	-19%	1%
O=C(OCCNc1nc(-c2ccccc2)nc2ccccc12)c1ccncc1	-8%	-30%	-11%	?	16µM*	-2%
COc1cc2c(cc1C1NC(=S)NC(C)=C1C(N)=O)CCCC2 (centres undefined)	0%	36%	3%	14%	4%	2%
CCOC(OCC)c1cn(Cc2ccc3c(c2)C(=O)c2ccccc2C3=O)nn1	/	?	-140%	-11%	/	15%
O=C(O)CCCN1C(=O)C(=O)/C(=C(/O)c2ccc(Cl)cc2)C1c1ccccc1 (centres undefined)	0%	63%	6%	44%	16%	1%
N#Cc1c(-c2ccccc2)nc(SCC(=O)Nc2ccc(OC(F)(F)Cl)cc2)[nH]c1=O	-12%	3.7µM*	5%	-17%	7%	3%
COc1cccc(/C=N/NC(=O)NC2CCCCC2)c1O	79%	?	-7%	?	15%	-1%
Cc1ccc2c(c1)N(C(=O)CCC(=O)N1CCC(C(N)=O)CC1)CC(C)O2 (centres undefined)	31%	13µM*	13%	-5%	0%	-1%
CC(C)N(Cc1ccccc1)S(=O)(=O)c1ccc2c(c1)NC(=O)CO2	-1%	?	-2%	-6%	-8%	3%
COC(=O)c1ccc(-n2c(CCC(=O)O)ccc2-c2ccccc2)cc1	-4%	3.7µM*	2%	-3%	7%	-4%
O=C(O)c1cccc(NC(=O)c2ccccc2NC(=O)c2ccccc2F)c1	-5%	-11%	?	25%	0.89µM*	-2%
O=C(COc1cc2oc(=O)c3c(c2cc1Cl)CCC3)NCC(O)c1ccccc1 (centres undefined)	-16%	13µM*	3%	0%	?	2%
